# Data: PubChem BioAssay
# Calls of active or inactive are those of the source.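 How the source made its calls, unless noted: active means normalized viability below 100% at a tested concentration; inactive means the rest.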
# What was measured:
# [1] = ovarian cancer cell viability with rucaparib, profiling panel, oncology-focused library, rucaparib conditional (AID 1508598); details: patient-derived ovarian cancer cells, CellTiter-Glo viability, 144 h, stronger effect = lower value
# [2] = liver-stage malaria parasite growth inhibition, primary screen, cell-based, HepG2, luciferase luminescence, HepG2 viability (AID 624349; in the data active means parasite load remaining mostly below about 12%, no sharp cut-off; inactive means mostly above about 10%;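 further: 100% = mean of DMSO negative control wells on the same plate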); details: P. berghei liver stage in HepG2, luciferase luminescence, concentration not given here; parasite load remaining: stronger effect = lower value; viability: measured here: HepG2 viability without parasites
# [3] = sensitizers of A549 cells to miR-34 induction, primary screen, imaging, A549 dox-inducible miR-34, nuclei and caspase counts (AID 1347080;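 active means compounds whose cell count with miR-34 switched on is under 0.7 times the count with it off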); details: A549 miR-34 inducible, Hoechst nuclei count, 48 h
# [4] = survival rescue of mitochondrial mutant cells in low glucose, primary screen, MELAS cybrids, Rieske KO mouse fibroblasts, CellTiter-Glo (AID 1508586;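 active means mean z-score across replicates of 1.96 or higher in either the MELAS or the Rieske mutant cell line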;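 further: z relative to plate mean and SD of compound and empty wells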)
# [5] = biological target: NAD(+) hydrolase SARM1 (Homo sapiens) (UniProt Q6SZW1); test: SARM1 TIR NADase inhibitors, cell lysate, NAD-Glo luminescence (AID 1508614;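 active means compound whose remaining NAD level is above about 45 nM, limit read from the data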); details: SAM-TIR HEK293T lysate NADase, at 1 µM, stronger effect = higher value
# [6] = viability rescue of complex I mutant cybrids, primary screen, cell-based, galactose medium, ATP luminescence (AID 1645843;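 active means z-score of at least 1.8 in each of two replicates, scored against plate mean and spread of sample wells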;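 further: positive z means more ATP and so rescue of galactose-driven cybrid death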); details: complex I mutant cybrid cells, 72 h, stronger effect = higher value
# [7] = stronger effect = lower value, cell number ratio, induced over uninduced
# [8] = measured here: relative caspase fold change +Dox/-Dox
# [9] = measured here: total cells with miR-34 induction, stronger effect = lower value
# [10] = measured here: total cells without miR-34 induction
# [11] = MELAS cybrid survival, CellTiter-Glo 48 h, stronger effect = higher value
# [12] = Rieske KO mouse fibroblast survival, CellTiter-Glo 72 h
# NAD(+) hydrolase SARM1 (Homo sapiens), sequence (Q6SZW1 whole entry, looked up): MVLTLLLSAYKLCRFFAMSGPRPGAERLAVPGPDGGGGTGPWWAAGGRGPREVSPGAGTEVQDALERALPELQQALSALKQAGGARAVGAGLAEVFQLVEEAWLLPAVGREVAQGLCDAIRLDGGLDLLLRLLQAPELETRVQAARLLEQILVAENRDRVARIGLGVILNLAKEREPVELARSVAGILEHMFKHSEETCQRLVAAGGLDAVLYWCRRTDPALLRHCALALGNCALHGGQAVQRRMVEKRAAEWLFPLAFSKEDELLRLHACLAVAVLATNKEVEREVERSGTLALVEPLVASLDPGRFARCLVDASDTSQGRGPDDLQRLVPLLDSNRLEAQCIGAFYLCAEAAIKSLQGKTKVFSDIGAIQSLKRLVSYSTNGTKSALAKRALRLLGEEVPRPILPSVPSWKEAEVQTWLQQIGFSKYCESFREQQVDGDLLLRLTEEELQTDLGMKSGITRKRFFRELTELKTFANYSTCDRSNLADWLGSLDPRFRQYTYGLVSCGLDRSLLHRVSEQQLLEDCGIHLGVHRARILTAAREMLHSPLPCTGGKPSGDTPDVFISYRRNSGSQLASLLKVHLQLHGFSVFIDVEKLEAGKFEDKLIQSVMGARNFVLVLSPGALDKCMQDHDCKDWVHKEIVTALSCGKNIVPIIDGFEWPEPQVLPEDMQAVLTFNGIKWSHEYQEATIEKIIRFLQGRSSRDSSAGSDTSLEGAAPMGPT
smiles,measurement,setting,value
Cc1ccc(NC(=O)c2ccc(CN3CCN(C)CC3)cc2)cc1Nc1nc(-c2cccnc2)cs1,viability,"[1]; at 1.25 µM, OCI-C5x cells, with rucaparib 10 µM, 100% = cells with rucaparib alone",106% (inactive)
same,viability,"[1]; at 1.25 µM, OCI-C5x cells, without rucaparib",130% (inactive)
same,viability,"[1]; at 1.25 µM, OCI-P5x cells, with rucaparib 20 µM, 100% = cells with rucaparib alone",91.9% (active)
same,viability,"[1]; at 1.25 µM, OCI-P5x cells, without rucaparib",87.9% (active)
same,viability,"[1]; at 5 µM, OCI-C5x cells, with rucaparib 10 µM, 100% = cells with rucaparib alone",129% (inactive)
same,viability,"[1]; at 5 µM, OCI-C5x cells, without rucaparib",138% (inactive)
same,viability,"[1]; at 5 µM, OCI-P5x cells, with rucaparib 20 µM, 100% = cells with rucaparib alone",84.2% (active)
same,viability,"[1]; at 5 µM, OCI-P5x cells, without rucaparib",82% (active)
CC1(C)S[C@@H]2[C@H](NC(=O)[C@H](NC(=O)N3CCNC3=O)c3ccccc3)C(=O)N2[C@H]1C(=O)O,parasite load remaining,[2],109% (inactive)
same,viability,[2],98.7%
same,fold change,[3]; [7],0.917 (inactive)
same,fold change,[3]; [8],1.11
same,cell count,[3]; [9],9220
same,cell count,[3]; [10],10100
same,z-score,[4]; [11],0.409 (inactive)
same,z-score,[4]; [12],-0.381
same,remaining NAD,[5],10 nM (inactive)
O=C(O)CCCCCNC(=O)NC1CCCCC1,fold change,[3]; [7],0.882 (inactive)
same,fold change,[3]; [8],0.38
same,cell count,[3]; [9],9190
same,cell count,[3]; [10],10400
same,z-score,[4]; [11],-0.568 (inactive)
same,z-score,[4]; [12],0.057
same,z-score,[6],0.68 (inactive)
